About 770 (37%) of roughly 2,100 compounds were called active. This is one part of the list. Values without a mark were called inactive.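 Rule for the calls: active = by-eye trace score of 1 for enhancers or -1 for inhibitors, so actives lie on both sides (some results past the limit were not filed as active); inactive = score 0, or 3 fluorescent, or 4 baseline rise.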

G protein-activated inward rectifier potassium channel 2 (Homo sapiens) + G protein-activated inward rectifier potassium channel 1 (Homo sapiens), sequence (P48051 whole entry, looked up): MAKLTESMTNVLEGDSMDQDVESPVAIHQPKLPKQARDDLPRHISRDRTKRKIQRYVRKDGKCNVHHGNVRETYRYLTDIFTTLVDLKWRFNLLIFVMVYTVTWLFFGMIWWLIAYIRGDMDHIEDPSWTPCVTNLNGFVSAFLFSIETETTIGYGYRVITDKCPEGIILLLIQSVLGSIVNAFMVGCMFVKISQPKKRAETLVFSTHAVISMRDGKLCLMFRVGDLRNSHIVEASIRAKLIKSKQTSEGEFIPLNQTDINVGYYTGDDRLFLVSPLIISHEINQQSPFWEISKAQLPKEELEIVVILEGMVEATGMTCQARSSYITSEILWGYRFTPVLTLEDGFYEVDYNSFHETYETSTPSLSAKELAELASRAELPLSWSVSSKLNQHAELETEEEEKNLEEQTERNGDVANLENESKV
G protein-activated inward rectifier potassium channel 2 (Homo sapiens) + G protein-activated inward rectifier potassium channel 1 (Homo sapiens), sequence (P48549 whole entry, looked up): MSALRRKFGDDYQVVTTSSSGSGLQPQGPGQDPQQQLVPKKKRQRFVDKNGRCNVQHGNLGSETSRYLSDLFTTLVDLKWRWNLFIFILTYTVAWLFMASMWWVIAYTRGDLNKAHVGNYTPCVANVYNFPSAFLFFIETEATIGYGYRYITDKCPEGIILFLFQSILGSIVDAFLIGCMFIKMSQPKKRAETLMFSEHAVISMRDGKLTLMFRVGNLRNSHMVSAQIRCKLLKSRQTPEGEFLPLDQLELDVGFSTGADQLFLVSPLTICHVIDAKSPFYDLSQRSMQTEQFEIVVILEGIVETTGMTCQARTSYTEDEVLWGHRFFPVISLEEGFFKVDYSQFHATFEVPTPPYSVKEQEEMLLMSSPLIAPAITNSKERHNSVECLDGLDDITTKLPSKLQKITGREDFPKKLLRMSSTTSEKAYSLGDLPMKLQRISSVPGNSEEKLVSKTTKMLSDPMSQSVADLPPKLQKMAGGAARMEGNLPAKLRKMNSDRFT

The test has as its target G protein-activated inward rectifier potassium channel 2 (Homo sapiens) + G protein-activated inward rectifier potassium channel 1 (Homo sapiens) (UniProt P48051+P48549). Nature of the test: GIRK1/2 thallium flux modulators, retest, confirmation, cell-based, HEK293 rmGlu8/hGIRK1/2, FluoZin-2 (AID 623911). The note with it: HEK293 rmGlu8/hGIRK1/2, thallium flux FluoZin-2; actives lie on both sides; glutamate co-added at its EC20 level.
For the molecule `CCN(C(=O)CN1CCN(c2ccccc2O)CC1)c1c(N)n(Cc2ccccc2)c(=O)[nH]c1=O`, the manual score is 0.

On to `COc1cc(Cl)cc2c1Sc1ccccc1/C2=C/CCN(C)C`, for which the manual score was -1 (active).

For `CCN1CCN(c2ccc(NC(=O)CCc3c(C)nc4c(-c5ccccc5)c(C)nn4c3C)cc2)CC1`, the manual score is 0.

In the case of `O=P(CCCCCCCCCP(=O)(c1ccccc1)c1ccccc1)(c1ccccc1)c1ccccc1`, the manual score is -1 (active).

Turning to `CN(Cc1ccccc1)C(=S)NC(=O)C1CCCCC1`, the manual score was 0.

Consider `Fc1cccc2sc(Nc3nnc(-c4ccccc4)o3)nc12`, for which the manual score was 1 (active).

As for `Cc1c(C#N)c2ncn(CC#N)c(=O)c2n1-c1ccccc1`, the manual score was 0.

On to `Cc1ccc(NC(=O)Cc2ccccc2Cl)cc1S(=O)(=O)N(C)C`, for which the manual score was 1 (active).

With `CCn1c(SCC(=O)NC(=O)NCc2ccco2)nc2sc(C)c(C)c2c1=O`, the manual score was 1 (active).

In the case of `O=C(C1CCN(c2ncnc3c2sc2cccc(F)c23)CC1)N1CCOCC1`, the manual score is 0.

Turning to `Cc1cc(N2CCC(C)CC2)n2ncc(-c3ccccc3)c2n1`, the manual score was 0.

With `CCCCOC(=O)c1ccc(NC(=S)NC(=O)c2c(Cl)cnn2C)cc1`, the manual score is 0.

Consider `Cc1ccc2nsnc2c1S(=O)(=O)Nc1cccc2nsnc12`, for which the manual score is 1 (active).

Take `COc1ccccc1-c1ccc(NC2CCCC2)nn1`: the manual score was 0.

Turning to `Cc1ccccc1NC1=NC(=S)N(c2ccccc2)C12CCOC(C)(C)C2` (stereo not given), the manual score was 1 (active).

Take `S=C1CCSc2ccc(Cl)cc2N1`: the manual score was 1 (active).

With `Cc1cccc(NC(=S)N/C(=N/S(=O)(=O)c2ccccc2)c2ccccc2)c1`, the manual score was 1 (active).

As for `S=C1Nc2ccccc2Sc2ccc(Cl)cc21`, the manual score was 0.

`CCC(C)NC(=O)c1ccccc1NC(=O)Nc1ccccc1` (stereo not given): the manual score is 0.

Turning to `Cc1ccc(-n2[nH]c(C)c(/C=N/c3ccccn3)c2=O)cc1`, the manual score is 0.

Turning to `Cn1c(NC(=O)Cc2ccc(F)cc2)cc(=O)n(C)c1=O`, the manual score is 0.

Take `O=C(c1ccccc1)N1CCCc2ccccc21`: the manual score is 0.

In the case of `CCc1nc(SCC(=O)Nc2nnc(CC)s2)c2c(C)c(C)sc2n1`, the manual score is 0.

With `CCc1nnc(NS(=O)(=O)c2ccc(NC(=S)NC(=O)c3ccccc3)cc2)s1`, the manual score was 0.

As to `COc1ccc(NC(=O)CSc2nc3ccccc3c(=O)n2CCCN2CCCCC2)c(OC)c1`, the manual score is -1 (active).

`CCc1cc(C(N)=O)c(NC(=O)c2ccc(OC)cc2)s1`: the manual score was 0.

As to `CCOC(=O)C1CCN(C(=O)CN(c2ccc(Cl)c(C(F)(F)F)c2)S(C)(=O)=O)CC1`, the manual score is 0.

`Cc1cccc(S(=O)(=O)NC(Cc2c[nH]c3ccccc23)C(=O)O)c1` (stereo not given): the manual score was 0.

Turning to `Fc1cccc(-n2c(-c3ccco3)nc3nc4ccccc4nc32)c1`, the manual score is 0.

Turning to `CCCN(CC1CC1)C(=S)Nc1ccc(Oc2ccccc2)cc1`, the manual score was 1 (active).

On to `CC(C)(C)OC(=O)COc1cc(O)c2c(=O)cc(-c3ccccc3)oc2c1`, for which the manual score was 0.

Regarding `COc1cccc2[nH]c3c(N4CCCC(C)C4)ncnc3c12` (stereo not given), the manual score is -1 (active).

As for `O=C(NC(=S)Nc1nc2ccccc2s1)c1ccco1`, the manual score is 1 (active).

On to `O=C(Cc1ccccc1)NC(=S)Nc1cccc(C(F)(F)F)c1`, for which the manual score is 0.

As for `COc1ccc(C(=O)Nc2ccccc2)cc1S(=O)(=O)Nc1cc(C)on1`, the manual score is 0.

Take `CCOC(=O)C1CCN(C(=O)NC23CC4CC(CC(C4)C2)C3)CC1`: the manual score is 0.

Turning to `CCOC(=O)c1nn(-c2ccc(F)cc2)c(C)c1C(C)=O`, the manual score is 0.

Regarding `O=C(Nc1ccc(F)cc1)c1cccc2c1C(=O)N(Cc1ccccn1)C2`, the manual score is 0.

On to `CCc1nc(N2CCOCC2)c(C#N)c2c1CCCC2`, for which the manual score was 0.

For `Cc1ccc(C(=O)NNC(=S)Nc2cccc3ccccc23)s1`, the manual score is 0.

As for `C=CCn1c(SCC(=O)Nc2sccc2C(N)=O)nc2ccc(Cl)cc2c1=O`, the manual score is 0.

As to `Cc1cccc(-n2c(-c3csc(C(C)C)c3)n[nH]c2=S)c1`, the manual score was 0.

Regarding `COc1ccc(CN(CCC#N)C(=S)NC(=O)c2ccccc2)cc1`, the manual score was 1 (active).

Consider `Cn1cccc1-c1nc2ccc(NC(=O)c3cccs3)cc2[nH]1`, for which the manual score is 0.

Consider `Clc1ccc(OCCn2ccnc2)c(Cl)c1`, for which the manual score is 0.

Regarding `CN1CCN(c2ccccc2NS(=O)(=O)c2ccc3c(c2)CCN3C(=O)C2CCC2)CC1`, the manual score was -1 (active).

For `CCOC(=O)c1cc(NC(=O)SCC(=O)O)c(C)nc1C`, the manual score was 0.

Consider `CC1=NN(c2ccccc2)C(=O)/C1=C\c1c(C)[nH]n(-c2ccccc2)c1=O`, for which the manual score was 0.

Consider `O=C(NC(=S)Nc1ccc(N2CCOCC2)c(Cl)c1)c1cncc(Br)c1`, for which the manual score was 1 (active).

On to `Cc1cccc(C(=O)NC(=S)NNC(=O)c2cccs2)c1`, for which the manual score was 1 (active).

Take `N#CC1=C(N)SC(N)=C(C#N)C1c1c(Cl)cccc1Cl`: the manual score is -1 (active).

In the case of `CCCOC(=O)c1ccc(-c2c(C)noc2-c2ccc(OC)cc2O)o1`, the manual score is 0.

Turning to `C/C(CC(=O)NCC(C)C)=N\NC(=O)COc1cc(C)c(Br)cc1Br`, the manual score is 1 (active).

For the molecule `CCOC(=O)c1c2n(c3c(NCc4ccccc4)ncnc13)CCCC2`, the manual score is -1 (active).

As for `COc1ccc(/C=N/n2c(SC)nnc2-c2ccccc2)c(OC)c1OC`, the manual score was -1 (active).

Regarding `COCC(C)OC(=O)c1c(N)n(CC(C)C)c2nc3ccccc3nc12` (stereo not given), the manual score is 0.

Regarding `C=CCN1CCN(C(c2ccc(Cl)cc2)c2nnnn2CCc2ccc(OC)c(OC)c2)CC1` (stereo not given), the manual score is -1 (active).

Turning to `S=C(Nc1cccc(Br)c1)c1ccccc1`, the manual score is 0.

Regarding `CCCCN(CCCC)c1ccc(C(=O)c2ccccc2C(=O)O)c(O)c1`, the manual score is 0.

Regarding `CN(C)S(=O)(=O)c1cccc(NC(=O)Cc2ccc(Cl)cc2)c1`, the manual score was 1 (active).

Turning to `COc1ccc(C(=O)NC(=S)NCCO)cc1Br`, the manual score is 1 (active).

As for `CCCOc1cccc(C(=O)NC(=S)Nc2cccc(C(F)(F)F)c2)c1`, the manual score was 0.

In the case of `N#CC(C#N)=C1C=C2C=C(N3CCCCC3)CCC2CC1` (stereo not given), the manual score is 3.

Turning to `COc1ccc(/C=C/c2nc3sc4c(c3c(=O)o2)CCC4)cc1`, the manual score was 3.

Turning to `CCc1ccc(CNCCNCC(C)O)cc1` (stereo not given), the manual score was 1 (active).

With `Cc1nc(/N=C(\N)NC(=O)c2ccccc2)nc2ccccc12`, the manual score was 0.

Turning to `COc1ccc(C(CCNCc2ccccc2F)c2ccc(F)cc2)cc1` (stereo not given), the manual score was -1 (active).

On to `O=C(CSc1nc(-c2ccccc2)cc(C(F)(F)F)n1)NCCN1CCOCC1`, for which the manual score was 0.

With `CCCN(CCC)C(=S)NC(=O)c1ccc(-c2ccccc2)cc1`, the manual score is 1 (active).

For the molecule `CN(CC(=O)Nn1cnnc1)S(=O)(=O)c1ccc(Br)cc1`, the manual score is 0.

Consider `O=S(=O)(Nc1ccccc1N1CCCCC1)c1ccc(Cl)s1`, for which the manual score is 0.

For the molecule `O=C(NC(=S)Nc1ccc2c(c1)OCCO2)c1ccccc1`, the manual score is 0.5.

On to `O=C(COc1ccccc1)NC(=S)N1CCc2ccccc21`, for which the manual score was 1 (active).

As to `COc1ccccc1N1CCN(C(=O)CCn2c(=O)[nH]c3ccsc3c2=O)CC1`, the manual score is 0.

For `O=C(CSCC(=O)N1CCCCC1)Nc1nc(-c2ccc(Cl)s2)cs1`, the manual score is 0.

Regarding `O=c1c2ccccc2[nH]c(=S)n1CCCN1CCN(C2CCCCC2)CC1`, the manual score was -1 (active).

Regarding `CCc1nnc(NC(=O)CSc2nnc(-c3c[nH]c4ccccc34)n2CC)s1`, the manual score is 0.

In the case of `CC(C)N(CCn1c(=S)[nH]c2ccccc2c1=O)C(C)C`, the manual score is 0.

For `COc1ccc(OC)c(Nc2cc(-c3ccccc3)nc(N)n2)c1`, the manual score is -0.5.

Consider `Cc1ccc(C(=O)Nc2cnc3ccccn3c2=O)cc1`, for which the manual score was 0.

Turning to `COc1cccc2sc(Nc3nc(-c4ccccn4)cs3)nc12`, the manual score is 1 (active).

Consider `Cc1ccc(-c2nnc(SCC(=O)Nc3ccc4c(c3)OCCO4)n2N)cc1`, for which the manual score was 0.

`CCOC(=O)C(C)Oc1ccc2c(CC)cc(=O)oc2c1C` (stereo not given): the manual score was 0.

Turning to `CCOc1ccc(-c2nnc(NC(=O)c3ccc(OCC(C)C)c(OC)c3)o2)cc1`, the manual score was 1 (active).

`Cc1cc(N2CCOCC2)n2nc(C)c(-c3ccccc3)c2n1`: the manual score is 0.

Consider `COC(=O)c1cc(CSc2nc3ccc(C)cc3[nH]2)oc1C`, for which the manual score was -1 (active).

With `CCOc1ccc(C(=O)NC(=S)N(Cc2ccccc2)Cc2ccccc2)cc1`, the manual score is 1 (active).

On to `COc1c2occc2c(OC)c2c(=O)cc(C(F)(F)F)oc12`, for which the manual score was 0.

`O=C1CC(c2ccncc2)c2cc3c(cc2N1)OCCO3` (stereo not given): the manual score was 0.

Turning to `CCCn1c(O)c(N=NC(=O)c2ccco2)c2ccccc21`, the manual score was 1 (active).

Consider `O=C(NNC(=S)Nc1cccc2ccccc12)c1cccc(Br)c1`, for which the manual score is 1 (active).

With `CCCc1noc2c1/C(=N\O)CC(CC(C)SCC)C2` (stereo not given), the manual score was -1 (active).

`Cc1cc(C)n(-c2ccc(C(=O)OCC(=O)Nc3ccc(Cl)c(S(=O)(=O)N(C)C)c3)cc2)n1`: the manual score is 1 (active).

As to `COc1ccc(/C(C)=N/NC(=S)NCc2ccco2)cc1`, the manual score was 0.

Consider `COc1ccc(-c2onc(C)c2-c2ccc(C(=O)OC(C)C)o2)c(O)c1`, for which the manual score was 0.

`O=C(Nc1ccccc1C(=O)O)c1ccc(NC(=O)c2ccc(Br)o2)cc1`: the manual score is -0.5.

`CCc1cc(-c2n[nH]c(=S)n2C(C)c2ccccc2)cs1` (stereo not given): the manual score is -0.5.

On to `CCc1cc(C(=O)NNC(=S)Nc2ccccc2C)cs1`, for which the manual score is 0.

On to `Fc1ccc2nc(-c3ccccc3)nc(SCc3nnc(-c4ccccc4)o3)c2c1`, for which the manual score is 1 (active).

For `CC(C)(C)C(=O)NC(=S)NNC(=O)c1sc2ccccc2c1Cl`, the manual score is 1 (active).

Take `O=C(NC(=S)Nc1ccccc1)c1cc(-c2ccccc2)nc2ccccc12`: the manual score is 0.

Take `CC/C(=N\NC(=S)Nc1ccc(OC)cc1)c1ccc(OC(F)F)cc1`: the manual score was 0.

For the molecule `CCCCn1c(=O)[nH]c2nc3cc(N)ccc3nc2c1=O`, the manual score is 3.

As to `COC(=O)C1=NN(C(=O)c2ccc(C)cc2)C(O)(c2ccc(Cl)cc2)C1` (stereo not given), the manual score is 1 (active).

On to `CCCc1cc(=O)n2[nH]c(-c3ccc(Br)cc3)cc2n1`, for which the manual score was 0.

Take `Clc1cccc(CSc2nc3ccncc3[nH]2)c1`: the manual score is 1 (active).

On to `CCc1c(C)sc(NC(=O)CCc2ccc(OC)cc2)c1C(N)=O`, for which the manual score was 0.

Consider `O=C(Nc1ccccc1)Nc1nccs1`, for which the manual score is 1 (active).

As for `CSc1ccc(S(=O)(=O)NCc2ccccc2Cl)cc1`, the manual score is 0.

For `CCCCNc1c2c3c(cccc3n(C)c1=O)C(=O)c1ccccc1-2`, the manual score is 3.

Consider `O=C(Nn1cnnc1)c1cc2cc(Br)ccc2oc1=O`, for which the manual score was 0.

Turning to `N#CC(c1cccc(Cl)c1)c1ccc2c(C(F)(F)F)cc(C(F)(F)F)nc2n1` (stereo not given), the manual score was 0.

Turning to `CCn1c(SCC(=O)c2cc(C)n(CC3CCCO3)c2C)nc2ccccc21` (stereo not given), the manual score is -1 (active).

With `O=C(CSc1nnc(-c2cccnc2)o1)OC1CCCCC1`, the manual score is 0.

For `COc1ccc(Nc2nnc(Cc3ccccc3)c(=O)[nH]2)c(OC)c1`, the manual score is 1 (active).

Values taken from PubChem BioAssay AID623911 (Vanderbilt High Throughput Screening Facility, 2012).
